Hits are enriched below; roughly 2.4% of the tested compounds scored in any of these assays.
CHRM1 agonist – human M1 muscarinic receptor agonists, primary screen, Fluo-8 calcium fluorescence, CHO-K1 cells, HTS; AID 588814, 2011; Muscarinic acetylcholine receptor M1 (Homo sapiens), P11229; activation, % at 3 µM; actives 0.33% (n = 360,000); CHO-K1 hM1, agonist mode; 0% DMSO, 100% acetylcholine EC100;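 active = activation above the run's mean compound activation plus 3 SD, cut at about 16% in these data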;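 also: peak over basal fluorescence ratio within a 140 s kinetic read after compound addition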
Target sequence (P11229 whole entry, looked up): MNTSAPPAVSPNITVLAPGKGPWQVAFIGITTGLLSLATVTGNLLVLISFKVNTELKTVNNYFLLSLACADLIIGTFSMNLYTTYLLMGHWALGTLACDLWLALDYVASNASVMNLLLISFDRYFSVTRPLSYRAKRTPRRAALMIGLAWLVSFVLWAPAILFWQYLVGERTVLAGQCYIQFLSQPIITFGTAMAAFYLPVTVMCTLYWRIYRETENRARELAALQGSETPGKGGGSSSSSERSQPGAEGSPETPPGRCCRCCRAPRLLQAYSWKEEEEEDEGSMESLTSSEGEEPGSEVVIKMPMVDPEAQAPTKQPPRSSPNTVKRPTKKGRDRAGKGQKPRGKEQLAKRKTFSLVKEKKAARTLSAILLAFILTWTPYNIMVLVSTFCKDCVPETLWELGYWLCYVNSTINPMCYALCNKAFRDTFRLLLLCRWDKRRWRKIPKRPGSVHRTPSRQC
M1 antag – human M1 muscarinic receptor antagonists, primary screen, CHO-K1 cells, Fluo-8 calcium fluorescence, 1536-well; inhibition, % at 3 µM; CHO-K1 hM1, ACh EC80 antagonist; actives 1.3% (n = 360,000); AID 588852, 2011; Muscarinic acetylcholine receptor M1 (Homo sapiens), P11229;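 active = percent inhibition above its own plate's cutoff, namely the mean of that plate's compound wells plus 3 SD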;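 also: peak over basal fluorescence ratio during 140 s after agonist addition; 0% = ACh EC80 plus DMSO and 100% = DMSO alone without agonist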
M1 ag parental – counter-screen for M1 agonists: effect in parental CHO-K1 cells; Fluo-8 calcium fluorescence; scaled to maximal ATP response, vehicle zero; activation, % at 3 µM; actives 0.48% (n = 360,000); AID 602248, 2012; in the data active = activation above about 15%;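 also: untransfected CHO-K1 host cells lacking M1 receptor as counterscreen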
CHO-K1 Ca antag – counter-screen for M1 antagonists: effect in parental CHO-K1 cells | ATP-induced calcium, Fluo-8 fluorescence | inhibition, % at 3 µM | actives 0.6% (n = 360,000);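 active = inhibition above a per-plate cutoff, the plate's mean sample inhibition plus 3 SD, cut at about 24% in these data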;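 also: 0% = DMSO plus EC80 ATP and 100% = DMSO alone without ATP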
M1 PAM – human M1 muscarinic receptor positive allosteric modulators, primary screen, CHO-K1 cells, Fluo-8 calcium fluorescence, 1536-well; CHO-K1 hM1, ACh EC20; 0% = ACh EC20, 100% = maximal ACh; actives 0.088% (n = 360,000); AID 588819, 2011; activation, % at 3 µM; in the data active = activation above about 19%, passing the limit was not always enough
M1 PAM parental – nonselective calcium activators in parental CHO-K1 cells, primary screen, counter-screen for M1 PAM project, cell-based, Fluo-8 calcium fluorescence, full deck, 1536-well; AID 602247, 2012; actives 0.02% (n = 360,000); ATP EC20; 0% at ATP EC20, 100% at ATP max; activation, % at 3 µM;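 active = activation above the run cutoff, the mean activation of all test compounds plus 3 SD, cut at about 40% in these data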;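 also: peak over basal fluorescence ratio in a 140 s read after ATP addition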
Numbers without * were called inactive.

CCCCN(C)CCNC(=O)CN1C(=O)CSc2ccc(S(=O)(=O)N3CCOCC3)cc21 was read as CHRM1 agonist -6, M1 antag 42*, M1 ag parental 0, CHO-K1 Ca antag -17, M1 PAM -18 and M1 PAM parental 0.
CC(=O)c1cccc(NC(=O)C(C)OC(=O)c2ccc3ncsc3c2)c1 (stereo not given) was read as CHRM1 agonist -1, M1 antag 4, M1 ag parental 1, CHO-K1 Ca antag -11, M1 PAM 4 and M1 PAM parental 5.
COc1ccc(CCn2nnnc2C(CC(C)C)N2CCN(c3ncccn3)CC2)cc1OC (stereo not given) was read as CHRM1 agonist -3, M1 antag 23, M1 ag parental -1, CHO-K1 Ca antag 37*, M1 PAM -7 and M1 PAM parental -12.
`Cc1ccc(NC(=O)C2(C)CCN2C(=O)Cc2ccc(C(C)(C)C)cc2)cc1C` (stereo not given) gave CHRM1 agonist 0, M1 antag 13, M1 ag parental 4, CHO-K1 Ca antag -8, M1 PAM -11 and M1 PAM parental 13.
CCOC(=O)c1c(C)oc2c1c(CN1CCN(C(=O)OCC)CC1)c(O)c1ccccc12 was read as CHRM1 agonist 17*, M1 antag 1, M1 ag parental 2, CHO-K1 Ca antag 0, M1 PAM -8 and M1 PAM parental 6.
`CC(C)(C)c1ccc(NC(=O)Nc2ccc(F)cc2)cc1` gave CHRM1 agonist -3, M1 antag 49*, M1 ag parental 16*, CHO-K1 Ca antag 36*, M1 PAM -30 and M1 PAM parental -5.
For Cc1ccc(NC(=O)c2sc3nc(CCl)[nH]c(=O)c3c2C)c(C)c1 the results were CHRM1 agonist -2, M1 antag -5, M1 ag parental 0, CHO-K1 Ca antag 16, M1 PAM 8 and M1 PAM parental -20.
Cc1csc(NC(C)c2nc3cc(C(F)(F)F)ccc3n2CCCO)n1 (stereo not given) was read as CHRM1 agonist -5, M1 antag -2, M1 ag parental 4, CHO-K1 Ca antag -2, M1 PAM 7 and M1 PAM parental 15.
`CC(O)CN(CC(C)O)c1ccc2c(c1)Cc1cc([N+](=O)[O-])ccc1-2` (stereo not given) gave CHRM1 agonist 134*, M1 antag 71*, M1 ag parental 174*, CHO-K1 Ca antag 60*, M1 PAM -29 and M1 PAM parental -20.
CN1C(=O)/C(=C\c2ccc(N(C)C)cc2)OC1=S was read as CHRM1 agonist 53*, M1 antag 39*, M1 ag parental 30*, CHO-K1 Ca antag 27*, M1 PAM -22 and M1 PAM parental -18.
Cc1cccc(Nc2nc(Cl)ncc2F)c1C was read as CHRM1 agonist -3, M1 antag -12, M1 ag parental -1, CHO-K1 Ca antag -3, M1 PAM 7 and M1 PAM parental 14.
`CCN(CC)CCOC(=O)C(Cc1cccc2ccccc12)CC1CCCO1` (stereo not given) gave CHRM1 agonist -9, M1 antag 45*, M1 ag parental 1, CHO-K1 Ca antag -1, M1 PAM -25 and M1 PAM parental -8.
`O=C(OC(c1ccccc1)c1nccc2ccccc12)c1cc([N+](=O)[O-])cc([N+](=O)[O-])c1` (stereo not given) gave CHRM1 agonist -8, M1 antag 35*, M1 ag parental 12, CHO-K1 Ca antag 4, M1 PAM -18 and M1 PAM parental 17.
For COc1ccc(C2/C=C\CN(C(=O)C3CC3)CC(=O)N2Cc2ccc(F)cc2)cc1 (stereo not given) the results were CHRM1 agonist -3, M1 antag 25, M1 ag parental -1, CHO-K1 Ca antag 25*, M1 PAM -15 and M1 PAM parental -21.
Cc1nc2nc(SCC(=O)NCCCN3CCCCCC3)nn2c(C)c1Cc1ccccc1 was read as CHRM1 agonist -12, M1 antag 77*, M1 ag parental 0, CHO-K1 Ca antag -13, M1 PAM -38 and M1 PAM parental 13.
O=C(NC(=S)NNC(=O)[C@H]1C[C@@H]1c1ccccc1)c1ccc(F)cc1 was read as CHRM1 agonist 0, M1 antag 4, M1 ag parental 4, CHO-K1 Ca antag -1, M1 PAM -3 and M1 PAM parental 9.
For O=C(CN1CCc2ccccc21)Nc1ccc2c(c1)OCCCO2 the results were CHRM1 agonist -3, M1 antag 4, M1 ag parental 1, CHO-K1 Ca antag 2, M1 PAM 3 and M1 PAM parental -14.
Screening COc1ccc(Cc2nc3ccc(C(=O)N(C)CCc4cnn(C)c4)cc3o2)cc1OC returned CHRM1 agonist 5, M1 antag -2, M1 ag parental 3, CHO-K1 Ca antag -1, M1 PAM 2 and M1 PAM parental -2.
COc1ccccc1C(=O)NC(CCSC)C(=O)NCCCn1nc(C)cc1C (stereo not given) was read as CHRM1 agonist -4, M1 antag -6, M1 ag parental 0, CHO-K1 Ca antag 4, M1 PAM 5 and M1 PAM parental 11.
For CC(C)c1ccc(CN2CCC(C)(Oc3ccc(Cl)cc3)C2)cc1 (stereo not given) the results were CHRM1 agonist -6, M1 antag -9, M1 ag parental 1, CHO-K1 Ca antag -8, M1 PAM 6 and M1 PAM parental 18.
`COc1cccc(-c2ocnc2C(=O)Nc2ccc(N3CCOCC3)cc2N2CCOCC2)c1` gave CHRM1 agonist -3, M1 antag -12, M1 ag parental 0, CHO-K1 Ca antag -3, M1 PAM 11 and M1 PAM parental -19.
Screening C/C(=N/NC(=O)CNc1ccc(C)cc1)c1ccc(Br)s1 returned CHRM1 agonist 8, M1 antag 0, M1 ag parental 21*, CHO-K1 Ca antag 2, M1 PAM 4 and M1 PAM parental 3.
Cc1cc(NC(=O)CSc2nnc(-c3cccc(Cl)c3)o2)no1 was read as CHRM1 agonist 0, M1 antag -3, M1 ag parental 1, CHO-K1 Ca antag 12, M1 PAM 4 and M1 PAM parental -16.
Cc1cc(N2C(=O)C3C4C=CC(C4)C3C2=O)ccc1NC(=O)c1cccs1 (stereo not given) was read as CHRM1 agonist -7, M1 antag -7, M1 ag parental -1, CHO-K1 Ca antag 47*, M1 PAM 3 and M1 PAM parental -13.
Screening COc1cc(C(O)c2nc(-c3ccncc3)cs2)ccc1F (stereo not given) returned CHRM1 agonist 2, M1 antag 1, M1 ag parental 8, CHO-K1 Ca antag -4, M1 PAM -4 and M1 PAM parental 5.

From PubChem
